This is a sample that favours compounds with a hit; in the whole collection about 3.9% have one here.
USP2a block = inhibitors of human ubiquitin-specific protease USP2a; O75604; USP2 core, Ub-CHOP2 coupled fluorogenic reporter, 485/531; Potency, µM (highest dose often 38.3 µM), without a hit: at the top dose activity change, negative = inhibition, usual class: inhibitors; actives 0.01% (n = 330,000); AID 463254;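 further: potency means the concentration at half of the fitted maximal effect; plate controls were DMSO wells for no effect and full inhibition by NEM control for full effect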
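Deubiquitinase activity read as fluorescence (485/531 nm) after Ub-CHOP2 cleavage activates the enterokinase reporter on its substrate; USP2 core 10nM, Ub-CHOP2 and substrate 25nM each, 30min compound preincubation then 60min RT; data normalized to NEM, curves fitted.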
D1 agonist = agonists of human D1 dopamine receptor; P21728; HEK293 T-REx D1 cells, calcium flux, agonist mode; activation, % at 2 µM; actives 1% (n = 360,000); AID 504660; in the data active means activation above about 30%; further: 0% is about no effect
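Inducible HEK293 T-REx D1 cells, force-coupled to calcium signalling, were plated at 4000 cells/well with tetracycline and held overnight at 30 C. After no-wash calcium dye loading, compound-evoked calcium rise over 180 s flagged agonists.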
GALK inh = inhibitors of human galactokinase; Purified GALK, Kinase-Glo residual ATP luminescence; Potency, µM (top dose mostly 57.5 µM), for the others: at the highest dose activity change, negative = inhibition, usual class: inhibitors; actives 0.007% (n = 270,000); further: potency means the concentration at half of the fitted maximal effect; on the % scale 0 is the no-effect control and ±100 the full control effect
Target sequence (P51570 whole entry, looked up): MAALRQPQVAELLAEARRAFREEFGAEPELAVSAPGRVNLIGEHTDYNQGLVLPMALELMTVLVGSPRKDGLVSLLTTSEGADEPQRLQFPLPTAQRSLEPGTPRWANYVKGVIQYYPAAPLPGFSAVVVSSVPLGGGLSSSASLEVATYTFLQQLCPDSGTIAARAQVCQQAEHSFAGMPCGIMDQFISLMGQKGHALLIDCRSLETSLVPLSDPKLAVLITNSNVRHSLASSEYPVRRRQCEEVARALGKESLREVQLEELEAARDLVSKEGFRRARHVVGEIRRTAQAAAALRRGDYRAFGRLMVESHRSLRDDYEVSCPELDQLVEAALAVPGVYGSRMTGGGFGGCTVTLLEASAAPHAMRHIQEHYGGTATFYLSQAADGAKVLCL
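GALK at 5 nM final was combined with compound, 35 uM ATP and 100 uM galactose in HEPES pH8.0 with MgCl2 and DTT. The reaction ran one hour at room temperature before luminescent ATP detection.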
D1 antagonist = blocks dopamine activation of the human D1 receptor; P21728; AID 504652; activity change, negative = inhibition, % at 10 µM; actives 3.2% (n = 360,000); HEK293 TREx D1 cells, calcium flux, dopamine EC80; stronger effect = lower value; in the data active means activity change below about -30%; further: on the % scale 0 is the no-effect control and ±100 the full control effect
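Cells carrying a force-coupled, tetracycline-inducible human D1 receptor report calcium flux. Each well gets a 10 s baseline, compound with 180 s monitoring, then an EC80 dopamine stimulus with a second 180 s kinetic read.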
D1 PAM = human D1 dopamine receptor positive modulation | P21728 | AID 504651 | potentiation, % at 10 µM | HEK293 TREx D1 cells, calcium flux, dopamine EC20 potentiation | actives 0.036% (n = 360,000); in the data active means potentiation above about 30%; further: 0% is about no effect
Eya2 inh = Eya2 (human) phosphatase inhibition; O00167; recombinant Eya2, OMFP fluorescence dephosphorylation (OMFP is methylfluorescein phosphate); Potency, µM (top dose mostly 76.9 µM), for inactives: top-dose activity, negative = inhibition, hits mostly inhibitors; actives 0.006% (n = 330,000); further: potency means the concentration at half of the fitted maximal effect; on the % scale 0 is the no-effect control and ±100 the full control effect
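Eya2 (0.2 uM) preincubated 10 min at ambient with compound, then OMFP substrate added at 50 uM; 10 min reaction in 50 mM HEPES pH 7.5, 50 mM NaCl, 5 uM MgCl2, 0.05% BSA, 1 mM DTT. Fluorescence read at Ex 485/Em 525 nm.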
An asterisk follows results filed as active; ? = inconclusive; . = no result shown. Unless noted, the call rests on the fitted dose curve; in most records, active means well fitted inhibition curve with a large enough effect; inconclusive means small, poorly fitted or top-dose-only effect, or effect the other way; inactive means flat fitted curve, though single readings scatter.

SMILES	USP2a block	D1 agonist	GALK inh	D1 antagonist	D1 PAM	Eya2 inh
CSc1nnc(C)c(/C=C/Nc2ccc(F)cc2F)n1	0%	5	1%	12	-2	-2%
CN1/C(=C\C=C(/C#N)C(=O)Nc2ccccc2F)C(C)(C)c2ccccc21	7%	277*	1%	-18	4	10%
O=C(COC(=O)Cc1ccccc1F)Nc1ccc2c(c1)OCO2	-1%	5	10%	-37*	-4	-27%
CC(Oc1ccc(C#N)cc1)C(=O)c1ccc(F)c(F)c1 (stereo not drawn)	0%	12	-3%	-35*	-5	-3%
CCOC(=O)C1CCN(S(=O)(=O)c2c(Cl)ccc3nonc23)CC1	2%	4	-9%	-35*	-8	4%
COC(=O)c1ccccc1NC(=O)Cn1cnc2sc(C)c(S(=O)(=O)N3CCC(C)CC3)c2c1=O	.	2	.	7	1	.
O=C(NC1CCCCC1)C(c1ccccc1F)N(C(=O)c1csnn1)C1CCCC1 (stereo not drawn)	1%	61*	-1%	-23	.	-12%
O=C(NCc1ccccc1)c1cccc(COc2ccc(Cl)cc2)c1	2%	38*	0%	0	-8	-13%
Cc1cc(C)cc(OCC(=O)Nc2nc3c(s2)CC(C(C)(C)C)CC3)c1 (stereo not drawn)	.	8	.	-75*	-1	.
CCc1cc(OCCCCNCc2ccccc2)ccc1Cl	1%	51*	-1%	-1	9	-10%
O=C(CNc1cccc(S(=O)(=O)N2CCCCCC2)c1)Nc1cccc([N+](=O)[O-])c1	3%	8	.	-32*	-11	2%
Cc1ccc(C)c(NC(=O)CN(C)S(=O)(=O)c2cccc3nsnc23)c1	.	-1	.	-7	-2	.
CCOc1ccc(-c2noc(CSc3nnc(Cc4ccccc4)n3-c3cccc(C)c3)n2)cc1	.	38*	.	-4	1	.
Cc1cc(=O)[nH]c(SCC(=O)Nc2ccc3c(c2)OCCO3)n1	0%	1	1%	6	3	5%
Nc1cc(C(F)(F)F)ccc1S(=O)(=O)Nc1cccc2c1NCCC2	.	11	.	1	0	.
COc1ccccc1NC(=O)/C(C#N)=C/c1cccnc1	0%	-1	0%	-31*	-6	-7%
Cc1nc2c(c(=O)c3ccccc3n2C)c(=O)n1-c1ccccc1	-2%	1	-1%	19	-4	14%
Cc1nc(Nc2ccc(Cl)c(Cl)c2)sc1C(=O)Nc1ccccc1	-7%	6	0%	-52*	-8	-21%
COc1ccccc1COCC(O)CNCCc1ccc(C(F)(F)F)cc1 (stereo not drawn)	0%	50*	.	-25	-2	?
Cc1nc(-c2ccc(S(=O)(=O)N3CCN(c4ccccc4F)CC3)cc2)co1	.	1	.	-34*	-5	.
CCc1ccc(-n2c(=O)c3sc4ccccc4c3n(CC(=O)NC3CCCCC3)c2=O)cc1	.	0	.	-24	2	.
Cc1ccc(CC(=O)N2CCN(c3ccc([N+](=O)[O-])cc3)CC2)cc1	-3%	10	-1%	-42*	-8	4%
Cn1cc(Br)c(-c2cccc(NC(=O)CC(C)(C)CC(=O)O)c2)n1	2%	1	-3%	12	6	1%
CCOC(=O)c1cccc(NS(=O)(=O)c2c(C)nc3sc(C)cn3c2=O)c1	.	8	.	-4	-2	.
C/C=C/c1ccc(OCC(=O)Nc2ccc(OC)c(OC)c2)c(OC)c1	-4%	4	8%	-38*	-4	3%
Cc1ccccc1C(=O)Nc1sc2c(c1C(=O)N1CCC(C)CC1)CCC(C)C2 (stereo not drawn)	.	0	.	9	0	.
COCCCNC(=O)CSc1nc2cc3c(cc2c(=O)n1CCCC(=O)NCc1ccc2c(c1)OCO2)OCO3	.	-1	.	12	-3	.

High-throughput results (PubChem BioAssay)
